CBFb RUNX1 block = inhibitors of human CBF-beta and RUNX1 interaction | AlphaScreen CBFb-His/RUNX1-biotin binding, biochemical | Potency, µM (doses to about 59.8 µM), without a hit: at the top dose activity, negative = inhibition, hits mostly inhibitors | 230,000 tested, under 10 active | AID 1477; further: % of control where 0% means no effect
Target sequence (Q01196 whole entry, looked up): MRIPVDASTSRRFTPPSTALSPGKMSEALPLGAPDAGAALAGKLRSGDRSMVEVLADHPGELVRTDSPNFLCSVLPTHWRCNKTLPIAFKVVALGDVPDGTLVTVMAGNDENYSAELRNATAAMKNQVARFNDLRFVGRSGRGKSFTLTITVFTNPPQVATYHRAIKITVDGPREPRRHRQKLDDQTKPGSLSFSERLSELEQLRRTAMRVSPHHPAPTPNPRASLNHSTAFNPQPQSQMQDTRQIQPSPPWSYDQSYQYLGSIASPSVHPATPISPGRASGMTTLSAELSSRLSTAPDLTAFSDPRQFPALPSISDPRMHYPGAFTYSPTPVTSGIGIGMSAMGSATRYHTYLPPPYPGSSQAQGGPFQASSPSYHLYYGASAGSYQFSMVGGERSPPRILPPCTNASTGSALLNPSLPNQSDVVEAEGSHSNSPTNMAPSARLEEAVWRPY
Target sequence (Q13951 whole entry, looked up): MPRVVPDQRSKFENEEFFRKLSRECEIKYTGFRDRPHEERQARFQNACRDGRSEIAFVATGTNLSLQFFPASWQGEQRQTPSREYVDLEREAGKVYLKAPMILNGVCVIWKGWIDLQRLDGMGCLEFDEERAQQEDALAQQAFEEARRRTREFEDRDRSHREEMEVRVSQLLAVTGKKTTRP
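CBFb-His/RUNX1-biotin, 30 nM each, preincubated 20 min RT; compound 15 min RT; Ni + streptavidin beads 50 ng each, 90 min RT; AlphaScreen read.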
VDR inh = inhibitors of human vitamin D receptor. VDR-SRC2-3 peptide fluorescence polarization, 2 h. Potency, µM, for the others: max response, negative = inhibition, actives largely listed as inhibitors. 400,000 tested, 0.93% active. AID 504847; further: potency means the concentration at half of the fitted maximal effect; on the % scale 0 is the no-effect control and ±100 the full control effect
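FP read-out; VDR + SRC2-3 coactivator peptide; 23 nl compound by pintool; 2 h RT incubation; reagents held at 4 deg C, protected from light.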
MBNL1-CUG inh = blocks human MBNL1 binding to CUG repeat RNA; TR-FRET MBNL1-His/biotin-(CUG)12 binding, 665/545 ratio; Potency, µM (highest dose often 57.5 µM), without a hit: top-dose activity change, negative = inhibition, hits mostly inhibitors; AID 2675; 280,000 tested, 0.036% active; Q9NR56; active means well fitted inhibition curve with a large enough effect in the signal ratio, with a control signal flat, not every such curve was filed as active; inconclusive means small, poorly fitted or top-dose-only effect, or effect the other way, or a change in a side signal; inactive means no such curve, though single readings can be large or run the other way; the % refers to the signal ratio; further: potency means the concentration at half of the fitted maximal effect; on the % scale 0 is the no-effect control and ±100 the full control effect
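His-tagged MBNL1 binding to biotinylated (CUG)12 RNA was measured by TR-FRET using terbium anti-His antibody (0.055 ng/ul final) and streptavidin-XL665 (5 nM final). Compounds were titrated 92 nM to 58 uM; 60 min at room temperature.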
PLK1 PBD block = PLK1 (human) polo-box domain binding inhibition | P53350 | Plk1 PBD binding of FITC phosphopeptide, fluorescence polarization | Potency, µM, for inactives: max response, negative = inhibition, most hits filed as inhibitors | 360,000 tested, 2.8% active; further: potency means the concentration at half of the fitted maximal effect; series mostly up to about 57 µM; on the % scale 0 is the no-effect control and ±100 the full control effect; nearly all actives have a fitted effect of over 65% in size
KCNH2 WT inh = KCNH2 (human, wildtype) channel inhibition. Q12809. U2OS, BacMam KCNH2, thallium flux FluxOr; stronger effect = lower value. activity change, % at 1.84 µM. 340,000 tested, 0.37% active;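 active means maximum activity change below -70%; inconclusive means maximum activity change between -70% and -50%; inactive means maximum activity change above -50%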; further: on the % scale 0 is the no-effect control and ±100 the full control effect
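U2OS cells transduced with wild-type KCNH2 virus are loaded with FluxOr dye for 45 min, and thallium flux is measured in kinetic reads before and after stimulation buffer. Rate constants are normalized to DMSO controls.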
KCNH2 3.1 block = inhibitors of human KCNH2 3.1 potassium channel isoform. 340,000 tested, 0.95% active. U2OS KCNH2 3.1, thallium flux FluxOr; stronger effect = lower value. activity change, % (tested at about 1.8 µM);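 active means maximum activity change below -70%; inconclusive means maximum activity change from -70% to -50%; inactive means maximum activity change above -50%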;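 further: thallium influx rate constant from kinetic fluorescence after stimulation buffer; on the % scale 0 is the no-effect control and ±100 the full control effect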
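Normalized rate constant (relative to positive and negative DMSO controls) derived from a 2 min kinetic fluorescence read after stimulation; U2OS cells expressing the 3.1 isoform via virus at 1.77 x 10^8 /mL.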
USP1-UAF1 confirm = validation of human USP1/UAF1 inhibitors | shares compounds with VDR inh | Ub-Rhodamine cleavage, fluorescence kinetic read | Potency, µM (highest dose often 56.8 µM), for inactives: top-dose activity change, negative = inhibition, usual class: inhibitors | 50 tested, 50% active | AID 540327
VDR confirm = confirmation of human vitamin D receptor inhibitors | shares compounds with VDR inh | VDR-coactivator inhibition assay, qHTS confirmation | Potency, µM, usual class: inhibitors | 840 tested, 89% active | AID 602199; further: potency means the concentration at half of the fitted maximal effect
VDR FP = confirmation of human VDR-coactivator binding inhibitors, fluorescein label; Potency, µM (titrated, usually from 57.1 µM), without a hit: at the top dose activity change, negative = inhibition, hits mostly inhibitors; 840 tested, 48% active; shares compounds with VDR inh; AID 602200; VDR-coactivator binding, fluorescein fluorescence polarization; further: potency means the concentration at half of the fitted maximal effect
VDR bla = inhibits human VDR in beta-lactamase reporter cells. shares compounds with VDR inh. VDR beta-lactamase reporter cells, FRET ratio; cells co-treated with VDR agonist LG190178. Potency, µM (doses to about 46.1 µM), without a hit: at the highest dose activity change, negative = inhibition, usual class: inhibitors. 840 tested, 23% active. AID 602202; further: potency means the concentration at half of the fitted maximal effect; on the % scale 0 is the no-effect control and ±100 the full control effect
VDR cytotox = cytotoxic in counter-screen for VDR inhibitors; AID 602204; shares compounds with VDR inh; 840 tested, 18% active; cytotoxicity counter-screen, cell viability, qHTS; Potency, µM (series often up to 48.3 µM), for the others: at the top dose activity change, negative = cytotoxicity, hits mostly cytotoxic;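 further: potency means the concentration at half of the fitted maximal effect; plate controls were DMSO for no effect and high-concentration cycloheximide for full effect; nearly all actives have a fitted effect of over 75% in size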
Numbers without * were called inactive; ? = inconclusive; · = no result given. Shown are actives, neighbours in structure and some others; about 3.8% of the full set was active somewhere. Unless noted, the call rests on the fitted dose curve; in most records, active means well fitted curve in the direction sought with a large enough effect; inconclusive means small, poorly fitted or top-dose-only effect, or another doubt; inactive means no such curve, though single readings can be large; an effect the other way counts as inactive or inconclusive.

SMILES | CBFb RUNX1 block | VDR inh | MBNL1-CUG inh | PLK1 PBD block | KCNH2 WT inh | KCNH2 3.1 block | VDR confirm | VDR FP | VDR bla | VDR cytotox | others
COCCNC(=O)CCCn1c(SCC(=O)c2ccc(Br)cc2)nc2c(sc3ccccc32)c1=O | · | 5% | · | · | · | · | · | · | · | ·
CCc1oc2ccccc2c1C(=O)CCN1CCCCC1 | 7% | ? | 5% | 12µM* | -1 | 11 | 7.1* | 4µM* | -11% | 2%
Cc1ccc([C@H]2C(C(=O)O)=C[C@@H](CC3CCCC3)N2S(=O)(=O)c2ccc(C)cc2)cc1 | · | -15% | · | -25% | 6 | 3 | · | · | · | ·
CC(=O)N[C@@H](CSC/C=C(\C)CCC=C(C)C)C(=O)O | 4% | 0% | · | · | · | · | · | · | · | ·
O=S(=O)(NCC(c1ccco1)S(=O)(=O)c1ccccc1)c1cc(F)ccc1F (stereo unspecified) | · | 9% | · | · | · | · | · | · | · | ·
NC(=O)c1ccc(N=C2C(=O)Nc3ccc([N+](=O)[O-])cc32)cc1 | 4% | ? | ? | ? | 1 | -3 | 0.63* | 0.71µM* | -16% | -21%
CCN1CCN(C(c2ccc(C(F)(F)F)cc2)c2ccc3cccnc3c2O)CC1 (stereo unspecified) | · | 25µM* | 11% | 3.8µM* | 0 | -10 | ? | 10µM* | 8% | -5%
CC(C)(C)c1ccc2c(c1)OC(C(=O)N/N=C\c1ccccn1)CO2 (stereo unspecified) | -18% | -14% | -6% | -8% | 1 | -38 | · | · | · | ·
Cc1ccc(Cn2cc(CCC(=O)NCc3ccccc3F)c3ccccc32)cc1 | · | 7% | · | · | · | · | · | · | · | ·
O=C1/C(=C/c2ccncc2)CCC/C1=C\c1ccncc1 | -4% | 7.1µM* | -15% | 21µM* | -4 | 3 | 5.3* | 3.5µM* | 3.3µM* | 21µM*
C=CCOc1nc2c(c(=O)n(C)c(=O)n2C)n1C | 0% | 19% | -4% | -3% | 0 | -1 | · | · | · | ·
CNc1ccnc(-c2c(C)noc2C)n1 | · | 8% | · | · | · | · | · | · | · | ·
COc1ccc(-c2cc(C(F)(F)F)nc(S(C)(=O)=O)n2)cc1 | -1% | 40µM* | 7% | ? | -4 | 1 | 18* | 28µM* | ? | ?
O=c1[nH]c2ccccc2c2nc3ccccn3c12 | 2% | -4% | -14% | -4% | -14 | 1 | · | · | · | ·
Oc1ccc(C2C=C(c3ccc(F)cc3)Nc3ncnn32)cc1 (stereo unspecified) | 8% | -9% | -5% | ? | -10 | -4 | · | · | · | ·
COc1cc(/C=C2/N=C(C3CCCCC3)OC2=O)cc(OC)c1OC | 2% | 40µM* | -1% | -20% | 6 | 1 | 17* | 14µM* | 24% | 15%
O=C(N[C@@H](Cc1ccccc1)C(=O)CCl)OCc1ccccc1 | 11% | 5.6µM* | · | 30µM* | -7 | 14 | · | · | · | · | USP1-UAF1 confirm=26µM*
C=CC(C)(C)c1[nH]c2ccccc2c1C1=C(O)C(=O)C(c2c[nH]c3c(CC=C(C)C)cccc23)=C(O)C1=O | · | 18µM* | · | · | · | · | · | · | · | · | USP1-UAF1 confirm=?
CN(C)c1ccc(C=Nc2ccc(N(C)C)cc2)cc1 | -30% | ? | ? | -9% | -8 | -11 | 10* | ? | 6% | -11%
CCCCn1c(N)c(-c2nc3ccccc3o2)c2c([N+](=O)[O-])nn(C)c(=O)c21 | -16% | 4% | · | -29% | -2 | -4 | · | · | · | ·
Cc1ccc(/C=c2\sc3nc(-c4cccnc4)nn3c2=O)cc1 | -1% | ? | -7% | -13% | 2 | -9 | 2.2* | 1.1µM* | 3% | 18%
c1ccc(-c2ccc(C3=Nn4c(Cn5nnc6ccccc65)nnc4SC3)cc2)cc1 | -19% | ? | 19% | 4.7µM* | 17 | 15 | 14* | 10µM* | -9% | -9%
CCc1ccc2[nH]c(=O)c(CN(Cc3ccccc3)Cc3nnnn3C(C)(C)C)cc2c1 | · | -12% | · | · | · | · | · | · | · | ·
CC(C)CCNC(=O)c1cccc(S(=O)(=O)N2CCc3ccccc32)c1 | 4% | 13% | -2% | -2% | -2 | 12 | · | · | · | ·
O=[N+]([O-])c1c(NCCCO)cc(Sc2ccc(Cl)cc2)c2nonc12 | 3% | ? | ? | 2.4µM* | 6 | -14 | 6.3* | 7.1µM* | 23µM* | ?
SMILES | CBFb RUNX1 block | VDR inh | MBNL1-CUG inh | PLK1 PBD block | KCNH2 WT inh | KCNH2 3.1 block | VDR confirm | VDR FP | VDR bla | VDR cytotox | others
CCc1ccc(C(=O)c2cn(CC(=O)Nc3ccc(F)cc3)c3ccc(OC)cc3c2=O)cc1 | · | -4% | · | · | · | · | · | · | · | ·
N#Cc1c(NC(=O)Cn2nc(C(F)(F)F)c3c2CCCC3)sc2c1CCC2 | -2% | 79µM* | -13% | 3µM* | -1 | -1 | 6.7* | ? | 4% | 0%
O=C1Nc2ccc(Br)cc2/C1=C/C(=O)c1ccc2c(c1)OCO2 | -7% | 40µM* | -6% | ? | -11 | -9 | ? | ? | ? | ?
CCOc1ccc2oc(=O)cc(CN3CCN(c4ccc(OC)cc4)CC3)c2c1 | · | 5% | · | · | · | · | · | · | · | ·
COc1ccc(Cl)cc1NC(=O)Cc1ccc(NC(=O)N2CCCCc3ccccc32)cc1 | · | -5% | · | · | · | · | · | · | · | ·
O=c1ccc2c(OCCCCOc3ccccc3)c3ccoc3cc2o1 | ? | 2% | · | · | · | · | · | · | · | ·
COc1ccccc1NC(=S)NC1CCCCC1 | -5% | 2% | -12% | -29% | -1 | 3 | · | · | · | ·
COC(=O)c1cc(=O)n(Cc2ccco2)c(=Nc2ccc(F)c(Cl)c2)s1 | -12% | ? | -3% | -14% | 11 | -21 | 14* | 13µM* | ? | 3%
Cc1cccc(S(=O)(=O)c2cn(C)c3cc(N4CCCCCC4)c(F)cc3c2=O)c1 | · | 10% | · | · | · | · | · | · | · | ·

Source: PubChem (National Center for Advancing Translational Sciences (NCATS))
